Compound activity (PubChem)
TDP1 inh = qHTS Assay for Inhibitors of Tyrosyl-DNA Phosphodiesterase (TDP1); Tyrosyl-DNA phosphodiesterase 1 (Homo sapiens), Q9NUW8; Potency, µM (doses to about 130 µM), usual class: inhibitors; AID 485290, 2010; recombinant TDP1, AlphaScreen DNA substrate cleavage; hit rate 0.28% among 350,000; also: nearly all actives have a fitted effect of over 40% in size
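Enzyme-compound mixtures sat 15 min at room temperature, followed by a 5 min reaction with 15 nM final substrate and 10 min with AlphaScreen beads. Recombinant human Tdp1 was used at 1 nM final.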
IL-1B inflam inh = qHTS for Inhibitors of Inflammasome Signaling: IL-1-beta AlphaLISA Primary Screen | activity change, % at 57.5 µM | hit rate 4.7% among 360,000 | THP-1 LPS/ATP IL-1B secretion, AlphaLISA, 16 h; active compounds read low; in the data active = activity change below about -50%; inconclusive = mostly about -30% to -49%
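THP-1 cells pretreated 1 hr with compounds (up to 57.5 uM final), then stimulated with LPS (250 ng/mL final) plus ATP (1.25 mM final); secreted IL-1B measured by AlphaLISA after 16 hr, decreased signal indicating inhibition.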
CtBP-E1A blk = qHTS Assay for Inhibitors of the CtBP/E1A Interaction | CtBP / adenovirus E1A interaction (AlphaScreen) | AlphaScreen GST-E1A/His-CtBP binding, 1536-well; active compounds read low | activity change, % (concentration not given with the values) | hit rate 0.49% among 340,000 | AID 651724, 2012; in the data active = activity change below about -65%; inconclusive = mostly about -30% to -63%
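Protein mix (5X: 125 nM each GST-E1A, His-CtBP) was incubated with pinned compound 2 h at 37 deg C in dark, in 50 mM Tris pH 8.0 buffer with 300 mM NaCl. Glutathione donor and nickel acceptor beads followed; AlphaScreen signal read after 1 h.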
Six1-Eya2 blk = qHTS Assay for Inhibitors of the Six1/Eya2 Interaction | AlphaScreen GST-Six1/His-Eya2 binding, biochemical; active compounds read low | activity change, % (test concentration not listed) | hit rate 0.56% among 360,000 | AID 651725, 2012; in the data active = activity change below about -65%; inconclusive = mostly about -30% to -63%
Target sequence (O00167 whole entry, looked up): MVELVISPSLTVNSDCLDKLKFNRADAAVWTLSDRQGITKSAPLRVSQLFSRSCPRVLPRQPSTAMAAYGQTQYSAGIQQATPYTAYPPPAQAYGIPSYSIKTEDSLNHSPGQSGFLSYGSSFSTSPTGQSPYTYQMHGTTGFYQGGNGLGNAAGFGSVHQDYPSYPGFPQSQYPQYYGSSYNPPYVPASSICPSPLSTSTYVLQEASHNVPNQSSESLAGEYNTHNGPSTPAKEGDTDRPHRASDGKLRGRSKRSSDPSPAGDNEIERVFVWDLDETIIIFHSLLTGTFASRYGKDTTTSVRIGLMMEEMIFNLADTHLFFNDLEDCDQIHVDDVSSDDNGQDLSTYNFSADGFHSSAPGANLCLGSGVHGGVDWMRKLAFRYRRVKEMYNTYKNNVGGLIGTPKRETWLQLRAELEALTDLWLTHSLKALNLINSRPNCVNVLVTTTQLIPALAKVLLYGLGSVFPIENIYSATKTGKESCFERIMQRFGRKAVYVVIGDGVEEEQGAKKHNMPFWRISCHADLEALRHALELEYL
Target sequence (Q15475 whole entry, looked up): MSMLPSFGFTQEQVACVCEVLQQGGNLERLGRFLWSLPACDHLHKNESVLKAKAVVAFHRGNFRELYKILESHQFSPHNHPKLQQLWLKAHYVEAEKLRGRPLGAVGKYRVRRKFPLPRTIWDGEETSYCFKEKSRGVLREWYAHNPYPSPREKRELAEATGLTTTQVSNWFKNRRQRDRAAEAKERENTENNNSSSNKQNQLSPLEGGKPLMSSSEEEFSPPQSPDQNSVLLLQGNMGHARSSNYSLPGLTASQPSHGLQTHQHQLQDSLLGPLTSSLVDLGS
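Compounds are tested against tagged Six1 and Eya2 proteins bridged by glutathione donor and nickel acceptor beads; after a one-hour incubation at 37 °C without light, AlphaScreen emission is recorded.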
DT40 TDP1 CPT = qHTS for Inhibitors of human tyrosyl-DNA phosphodiesterase 1 (TDP1): qHTS in cells in presence of CPT; hit rate 12% among 420,000; chicken DT40 Tdp1-/-;hTDP1 cells + 20 nM CPT, ATP luminescence, 48 h; Potency, µM (series often up to 46.2 µM), most hits filed as inhibitors; AID 686979, 2013; also: nearly all actives have a fitted effect of over 55% in size
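Cell growth measured by CellTiter-Glo luminescence after a minimum 48 h, 37 C compound exposure with 20 nM CPT in Tdp1-knockout DT40 cells stably expressing hTDP1, seeded 400/well; qHTS titration format.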
TDP1 cell noCPT = qHTS for Inhibitors of human tyrosyl-DNA phosphodiesterase 1 (TDP1): qHTS in cells in absence of CPT; Potency, µM (doses to about 46.2 µM), most hits filed as inhibitors; hit rate 15% among 420,000; DT40 Tdp1-/- hTDP1 cells, no CPT, ATP luminescence, 48 h; also: nearly all actives have a fitted effect of over 55% in size
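Chicken DT40 Tdp1-/- cells stably complemented with human TDP1 were seeded at 400 cells/well with DMSO in place of 20 nM camptothecin. After compound pinning, cells grew at least 48 hr at 37 °C; viability read by CellTiter-Glo luminescence.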
Of the large screens only hits and unclear results are named; the others gave an inactive call. Compounds with a hit are over-represented: about 18% of the library has one in this group of screens. Unless noted, calls follow the shape of the dose curve; as a rule, active = well fitted curve in the direction sought with a large enough effect; inconclusive = small, poorly fitted or top-dose-only effect, or another doubt; inactive = no such curve, though single readings can be large; an effect the other way counts as inactive or inconclusive.

CC1(C(=O)O)CCC(C(=O)NNC(=O)c2ccccc2Cl)C1(C)C (centres undefined)	CtBP-E1A blk -65 (no result: TDP1 inh, IL-1B inflam inh)
CCCN1Cc2cccc(C(=O)NC(C)c3cccs3)c2C1=O (centres undefined)	none
O=C(CCN1C(=O)/C(=C/c2ccccc2Cl)SC1=S)N1CCCC1	IL-1B inflam inh -64, DT40 TDP1 CPT 9.2µM, TDP1 cell noCPT 6.5µM
CC(C(=O)NCc1cccs1)N1CCN(S(=O)(=O)c2ccc3c(c2)OCCCO3)CC1 (centres undefined)	DT40 TDP1 CPT inconclusive, TDP1 cell noCPT inconclusive
COC(=O)c1cc2c(ccn2-c2ccc(F)cc2)n1CC(=O)C(C)(C)C	DT40 TDP1 CPT inconclusive, TDP1 cell noCPT inconclusive (no result: CtBP-E1A blk)
COc1ccc(S(=O)(=O)N(CC(=O)NCc2ccccn2)c2ccc(Cl)cc2)cc1	IL-1B inflam inh -54, CtBP-E1A blk inconclusive, DT40 TDP1 CPT inconclusive, TDP1 cell noCPT inconclusive
Cc1cc(C(=O)N2CCCC(CO)(Cc3ccc(F)cc3)C2)c(C)o1 (centres undefined)	DT40 TDP1 CPT 23µM, TDP1 cell noCPT 23µM
CC(C)NS(=O)(=O)c1ccc(OCC(=O)NCc2cccnc2)cc1	none
COC(=O)c1c(C)n(-c2ccc(OC)cc2)c2ccc(O)cc12	DT40 TDP1 CPT 11.6µM, TDP1 cell noCPT 13µM
COc1cccc(NC(=O)COC(=O)c2c3c(nc4ccccc24)CCC(C)C3)c1 (centres undefined)	DT40 TDP1 CPT 8.2µM, TDP1 cell noCPT 9.2µM
COC(=O)[C@@]1(Cc2ccc(OC)cc2)[C@H]2c3cc(C(=O)N4CCCC4)n(Cc4cc(F)cc5c4OCOC5)c3C[C@H]2CN1C(=O)c1ccccc1	none (no result: IL-1B inflam inh, CtBP-E1A blk, Six1-Eya2 blk, DT40 TDP1 CPT, TDP1 cell noCPT)
COc1ccc(OC)c(Nc2nc(-c3cccc([N+](=O)[O-])c3)nc3ccccc23)c1	none
Cc1cc(C(=O)COC(=O)c2ccco2)c(C)n1Cc1ccco1	DT40 TDP1 CPT inconclusive (no result: CtBP-E1A blk)
COC(=O)c1ccc2nc(Nc3nc4c(F)cc(F)cc4s3)sc2c1	DT40 TDP1 CPT inconclusive, TDP1 cell noCPT 16.4µM
Cc1ccc(-n2nc3c(=O)n(CC(=O)NC(C)CCc4ccccc4)nc(C)c3c2C)cc1 (centres undefined)	DT40 TDP1 CPT inconclusive, TDP1 cell noCPT 23µM (no result: CtBP-E1A blk)
O=C(OCc1cc(=O)n2c(n1)sc1ccccc12)c1ccc2c(=O)n3c(nc2c1)CCC3	TDP1 inh 50µM
COc1ccc(C2NN=C(c3ccc(C)cc3)S2)cc1OC (centres undefined)	none
COc1ccccc1C(=O)C1CCCN(C(=O)c2cccc(Cn3cccn3)c2)C1 (centres undefined)	DT40 TDP1 CPT inconclusive, TDP1 cell noCPT inconclusive
COCCNC(=O)C(=O)N/N=C/c1ccc(C(=O)OC)cc1	none
CCOC(=O)C1CCCN(S(=O)(=O)c2ccc3c(c2)CC(C)N3C(=O)C2CC2)C1 (centres undefined)	DT40 TDP1 CPT 18µM
CC1(C)CC(=O)C(C2C3=C(CC(C)(C)CC3=O)Oc3ccc4ccccc4c32)C(=O)C1 (centres undefined)	IL-1B inflam inh -72, TDP1 cell noCPT inconclusive
COc1ccc(N(CC(=O)Nc2ccccc2C(=O)N2CCCC2)S(=O)(=O)c2ccccc2)cc1	DT40 TDP1 CPT 21µM, TDP1 cell noCPT 16µM
Cc1cc(=O)[nH]c(Nc2cccc(C(F)(F)F)c2)n1	DT40 TDP1 CPT inconclusive, TDP1 cell noCPT 23µM
COc1cc(OC)c(Nc2nc3ccc(C(=O)c4ccccc4)cc3n3c(C)nnc23)cc1Cl	none (no result: IL-1B inflam inh, CtBP-E1A blk, Six1-Eya2 blk)
COc1cc(/C=N/NC(=O)CN(Cc2ccccc2)S(=O)(=O)c2ccc3c(c2)OCCO3)ccc1O	IL-1B inflam inh inconclusive, Six1-Eya2 blk -82, TDP1 cell noCPT inconclusive
O=C(NC1CCCC1)C1CCCN(S(=O)(=O)c2cccc3cccnc23)C1 (centres undefined)	DT40 TDP1 CPT inconclusive
CCCCCCCCc1nc(SC(C)C(=O)O)n[nH]1 (centres undefined)	none
Cc1cc(Cl)nc(-c2ccccc2O)n1	IL-1B inflam inh inconclusive
